The results in this text go back to PubChem BioAssay.

Experiment [1] deals with Human papillomavirus type 1a protein E7 (residues 44-93). As to the kind of experiment: small molecules binding HPV E7 44-93 – biochemical, small-molecule microarray, residues 44-93, 635 nm fluorescence, primary screen (AID 1108).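 Also: E7 fragment applied at 1 µg/mL in TBST for 1 h at 4 C; score combines spot fluorescence with its signal to noise ratio.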 To be noted: fluorescence 635 nm, higher = more signal.
Experiment [2] in a line: hepatitis C replication reporter changes, two-sided – Huh7 cells, luciferase reporter, HCV replication inhibitor project, primary screen (AID 1109).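 Also: huh7 hepatoma cells harbouring a luciferase neomycin HCV replicon reporter; luciferase luminescence as measure of HCV replicon replication; test concentration not given here.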 To be noted: Huh7 HCV replicon luciferase reporter, 48 h; higher = more signal. For orientation: A reporter such as luciferase makes a cellular process visible.
Experiment [3] has as its target Left-right determination factor 2 (Homo sapiens) (UniProt O00292). As to the kind of experiment: small molecules binding LEFTY2 protein – biochemical, small-molecule microarray, 635 nm fluorescence scan, primary screen (AID 1110). Particulars: higher = more signal.
Experiment [4] has as its target Calmodulin-1 (Homo sapiens) (UniProt P0DP23). The experiment in a line: small molecules binding calmodulin-1 with EGTA – biochemical, small-molecule microarray, Cy5-labelled CALM1, profiling panel (AID 1111).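 Also: labelled calmodulin applied in Tris saline Tween buffer holding calcium plus EGTA and DTT.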 To be noted: Cy5-CALM1 binding fluorescence, higher = more signal.
For experiment [5] the target is unchanged. As to the kind of experiment: small molecules binding Ca-loaded calmodulin-1 – biochemical, small-molecule microarray, Cy5-labelled CALM1, plus calcium, artefact control for SMM control-protein annotation, profiling panel (AID 1112).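 Also: score merges spot fluorescence with signal to noise from triplicate slides.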 To be noted: Cy5-CALM1 binding fluorescence, higher = more signal.
A short description of experiment [6]: probe aWnt5a binding to arrayed compounds – biochemical, biotinylated probe, 635/667 nm fluorescence, primary screen (AID 1113).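 Also: score merges 667 nm fluorescence intensity with signal-to-noise per printed feature.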 Particulars: small-molecule microarray, higher = more signal.
The nature of experiment [7]: probe aShh binding to arrayed compounds – biochemical, biotinylated probe, 635/667 nm fluorescence, primary screen (AID 1114).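 Also: probe is biotin-labelled aShh protein from a stem cell growth factor screen; measures binding of labelled protein to compounds printed on the slide; score merges feature fluorescence at 667 nm with signal-to-noise.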 Particulars: small-molecule microarray, higher = more signal.
Experiment [8] in a line: probe aNog binding to arrayed compounds – biochemical, biotinylated probe, 635/667 nm fluorescence, primary screen (AID 1115).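 Also: probe is biotinylated aNog protein used at 0.15 µg/mL for 1 h at 4 C; z-score combines 667 nm fluorescence of each spot with its signal to noise.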 Particulars: small-molecule microarray, higher = more signal.
Experiment [9] concerns the target Torsin-1A-interacting protein 1 (Homo sapiens) (UniProt Q5JTV8). The experiment in a line: compound microarray binding of lysate hLAP1 – cell lysate, small-molecule microarray, COS7 lysate, 635/667 nm fluorescence, primary screen (AID 1116). To be noted: 635 nm fluorescence, higher = more signal.
Experiment [10] concerns the target Alpha-bungarotoxin (Bungarus multicinctus) (UniProt P60615). As to the kind of experiment: compounds binding labelled alpha-BTX control protein – biochemical, small-molecule microarray, Alexa647 label, 635/667 nm fluorescence, artefact control for SMM control protein annotation, profiling panel (AID 1117). Particulars: alpha-BTX-A647 binding fluorescence, higher = more signal.

Left-right determination factor 2 (Homo sapiens), sequence (O00292 whole entry, looked up): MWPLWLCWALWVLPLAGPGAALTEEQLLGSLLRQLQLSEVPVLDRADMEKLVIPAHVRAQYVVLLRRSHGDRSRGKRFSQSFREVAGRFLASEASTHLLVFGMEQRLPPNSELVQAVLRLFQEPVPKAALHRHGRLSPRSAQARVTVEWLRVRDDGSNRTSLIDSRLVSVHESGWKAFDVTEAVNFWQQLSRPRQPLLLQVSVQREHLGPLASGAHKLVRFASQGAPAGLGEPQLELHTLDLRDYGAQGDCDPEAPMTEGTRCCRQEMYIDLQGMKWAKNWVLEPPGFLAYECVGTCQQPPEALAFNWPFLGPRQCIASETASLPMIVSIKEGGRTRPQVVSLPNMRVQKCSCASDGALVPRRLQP
Alpha-bungarotoxin (Bungarus multicinctus), sequence (P60615 whole entry, looked up): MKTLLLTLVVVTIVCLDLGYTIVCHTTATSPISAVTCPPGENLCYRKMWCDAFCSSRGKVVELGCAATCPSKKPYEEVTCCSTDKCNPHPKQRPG
Torsin-1A-interacting protein 1 (Homo sapiens), sequence (Q5JTV8 whole entry, looked up): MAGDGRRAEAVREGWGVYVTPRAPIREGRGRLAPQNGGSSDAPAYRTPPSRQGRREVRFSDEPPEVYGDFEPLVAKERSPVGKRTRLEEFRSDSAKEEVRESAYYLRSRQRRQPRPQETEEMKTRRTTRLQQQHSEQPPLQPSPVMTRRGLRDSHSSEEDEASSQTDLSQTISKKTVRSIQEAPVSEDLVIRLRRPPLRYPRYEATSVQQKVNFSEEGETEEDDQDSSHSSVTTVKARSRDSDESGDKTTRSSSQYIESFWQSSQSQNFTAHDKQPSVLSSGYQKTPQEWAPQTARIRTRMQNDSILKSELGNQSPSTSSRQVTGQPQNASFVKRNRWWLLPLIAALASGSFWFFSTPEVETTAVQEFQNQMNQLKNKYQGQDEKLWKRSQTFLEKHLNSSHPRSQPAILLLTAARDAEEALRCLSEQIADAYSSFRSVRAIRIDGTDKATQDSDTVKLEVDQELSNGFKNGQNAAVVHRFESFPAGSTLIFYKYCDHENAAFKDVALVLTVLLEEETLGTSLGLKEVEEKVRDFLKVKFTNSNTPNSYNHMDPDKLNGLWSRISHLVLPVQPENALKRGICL

For the compound `O=C1N(CCS(=O)(=O)c2ccccc2)c2ccccc2[C@@H]2OC(c3ccc(OCCCO)cc3)=N[C@]12CCS(=O)(=O)c1ccccc1`, the composite z-score in [1] turned out to be 1.38; in experiment [3], 0.8; in experiment [4], 1.67; in experiment [5], 0.176; in experiment [6], 0.0142; in experiment [7] it was 0.109. The composite z-score in [8] came to 0.0373; in experiment [9], 2.17; in [10] it was 1.67. The compound further had a z-score in experiment [2] of 0.182.

As to `COCCOC(=O)N1C(=O)[C@@]2(c3cc(C#CCCO)ccc31)[C@H](c1ccccc1OCCO)N1[C@H](c3ccccc3)[C@H](c3ccccc3)OC(=O)[C@H]1[C@@H]2C(=O)N1CCc2cc(OC)c(OC)cc2C1`, the composite z-score in experiment [1] was 1.42; in experiment [3], 0.507; in experiment [4] it was 1.07; in experiment [5], 0.0615; in experiment [6], -0.0882; in [7], -0.0119. The composite z-score is -0.0331 in experiment [8], 1.52 in experiment [9] and 1.49 in [10]. This compound had a z-score in experiment [2] of -1.36.

Take `C/C=C/CN(C(=O)C#Cc1ccccc1)[C@H](CO[Si](C)(C)C(C)(C)C)c1ccccc1`: the composite z-score in experiment [1] was 0.0833; in experiment [3] it was -0.594; in experiment [4], -0.855; in experiment [5], -1.76; in experiment [6], -0.286; in experiment [7] it was -0.372. Further, the composite z-score in experiment [8] was -0.338; in experiment [9], -0.721; in [10] it was -2.16. The compound further came in with a z-score in experiment [2] of -0.944.

In the case of `CC(C)CNC(=O)[C@@]1(C)c2ccccc2C(=O)N(Cc2cc(F)cc(C(F)(F)F)c2)[C@H]1c1ccc(CO)cc1`, the composite z-score was 1.35 in experiment [1]; 0.0867 in experiment [3]; 0.0765 in experiment [4]; 0.0987 in experiment [5]; -0.17 in experiment [6]; 0.0639 in experiment [7]. Besides, the composite z-score in experiment [8] is 0.341; in experiment [9], 1.98; in experiment [10], 0.884. The z-score in [2] is -0.732.

For the compound `[N-]=[N+]=NCc1ccccc1C[C@@]1(C(=O)O)N=C(c2ccc(OCCCO)cc2)O[C@@H]1c1ccccc1CN=[N+]=[N-]`, the composite z-score is 1.39 in experiment [1]; 0.219 in experiment [3]; 0.973 in experiment [4]; -0.0107 in [5]; 0.0676 in experiment [6]; 0.0121 in experiment [7]. For the same compound, the composite z-score was -0.56 in [8], 0.74 in experiment [9] and 1.27 in experiment [10]. The compound further registered a z-score in experiment [2] of -1.84.

Regarding `CC(C)C[C@H]1NC(=O)[C@@H](C)NC(=O)[C@@]23C(=O)N[C@@H](Cc4ccccc4)C2[C@H](C)[C@@]2(C)O[C@H]2C3/C=C/C/C=C\CNC1=O` (stereo not given in full), the composite z-score in experiment [1] is 1.29; in experiment [3], 0.137; in experiment [4], -0.596; in experiment [5] it was -1.09; in experiment [6], -0.175; in experiment [7], -0.223. In addition, the composite z-score in experiment [8] was -0.205; in experiment [9], -0.0872; in experiment [10], -0.133. For the same compound, the z-score in [2] was -1.61.

In the case of `C=CCNC(=O)[C@H]1[C@@H]2C(=O)O[C@@H](c3ccccc3)[C@@H](c3ccccc3)N2[C@@H](c2ccc(O)cc2)[C@]12C(=O)Nc1ccc(C#CC3=CCCCC3)cc12`, the composite z-score amounted to 1.32 in experiment [1]; 0.71 in experiment [3]; 0.887 in experiment [4]; 0.571 in experiment [5]; 0.163 in experiment [6]; 0.951 in experiment [7]. Moreover, the composite z-score was 0.587 in experiment [8], 1.11 in experiment [9] and 0.491 in experiment [10]. This compound came in with a z-score in experiment [2] of -1.83.

Turning to `COc1ccc(CCNC(=O)[C@@]2(C)c3ccccc3C(=O)N(Cc3cc(C(F)(F)F)cc(C(F)(F)F)c3)[C@H]2c2ccc(CO)cc2)cc1`, the composite z-score in experiment [1] is 1.28; in [3], 0.0779; in experiment [4] it was 1.33; in [5], -0.228; in experiment [6], -0.152; in [7] it was -0.0669. Moreover, the composite z-score is 0.242 in [8], 0.548 in experiment [9] and -0.183 in experiment [10]. Also, in experiment [2], the z-score is -2.25.

Turning to `COC(=O)C(CC#Cc1ccc2c(c1)[C@]1(C(=O)N2)[C@H](c2ccc(O)cc2)N2[C@H](c3ccccc3)[C@H](c3ccccc3)OC(=O)[C@H]2[C@@H]1C(=O)N1CCc2cc(OC)c(OC)cc2C1)C(=O)OC`, the composite z-score was 0.85 in [1]; 0.737 in [3]; 0.267 in experiment [4]; -0.521 in experiment [5]; 0.324 in [6]; 0.383 in experiment [7]. In addition, the composite z-score in experiment [8] is -0.23; in experiment [9], 1.25; in [10], 1.55. This compound also registered a z-score in experiment [2] of -0.163.

Consider `C=CC[C@@]1(C(=O)O)N=C(c2ccc(OCCCO)cc2)O[C@@H]1c1ccccc1CN=[N+]=[N-]`, for which the composite z-score is 0.895 in experiment [1]; 0.461 in experiment [3]; 1.83 in experiment [4]; 0.608 in [5]; 0.115 in [6]; -0.0119 in experiment [7]. In addition, the composite z-score was 0.0139 in experiment [8], 0.976 in [9] and 0.974 in experiment [10]. The compound also had a z-score in experiment [2] of -1.99.

Take `CCc1cccc(NC(=O)O[C@H]2[C@H](OC(=O)Nc3ccc4c(c3)OCO4)[C@H](OC(=O)Nc3ccc4c(c3)OCO4)[C@@H](OC)O[C@@H]2CO)c1`: the composite z-score in [1] is 1.47; in experiment [3] it was -0.263; in [4], 0.949; in experiment [5], -0.943; in [6], -0.0087; in [7], 0.131. For the same compound, the figures for the composite z-score in experiment [8], in [9] and in [10] were -0.312, 0.154 and 1.18, respectively. In experiment [2], the z-score is -0.548.

Turning to `CC(C)N1CC=CC23O[C@@H]4C=CCCOC(=O)C4[C@H]2C(=O)N(CCCCCO)[C@@H]3C1=O` (stereo not given in full), the composite z-score in experiment [1] is -0.734; in experiment [3] it was -1.18; in experiment [4], 0.861; in experiment [5], -1.34; in experiment [6], -0.124; in experiment [7], -0.0011. The composite z-score in [8] was -0.123; in experiment [9], 1.92; in experiment [10] it was 2.25. Besides, the z-score in experiment [2] was -0.26.

For the compound `C=CC[C@@]12N=C(c3ccc(OCCCO)cc3)O[C@@H]1c1ccccc1N(Cc1ccccc1)C2=O`, the composite z-score is 0.598 in [1]; 0.657 in [3]; 0.792 in [4]; 0.355 in experiment [5]; 0.127 in experiment [6]; -0.114 in [7]. The composite z-score in experiment [8] is 1.1; in experiment [9], 1.16; in experiment [10] it was 0.858. This compound also came in with a z-score in [2] of -2.27.

With `CN(C)CCCNC(=O)[C@@H]1c2ccccc2C(=O)N(C2Cc3ccccc3C2)[C@H]1c1ccc(CO)cc1`, the composite z-score in experiment [1] was 1.1; in experiment [3] it was -0.625; in [4], -0.0693; in experiment [5] it was -0.875; in experiment [6], 0.0436; in [7], 0.0766. Also, the composite z-score in [8] amounted to 0.467; in [9], 0.814; in [10], 0.438. Moreover, the z-score in experiment [2] was -1.9.

Turning to `CCN(CC)c1ccc(N2CC=CC34O[C@@H]5C=CCOC(=O)[C@@H]5[C@H]3C(=O)N(CCO)[C@@H]4C2=O)cc1` (stereo not given in full), the composite z-score in [1] was -0.73; in experiment [3] it was -2.26; in experiment [4] it was -0.97; in experiment [5], 0.266; in experiment [6], -0.25; in [7] it was 0.0756. Moreover, the results for the composite z-score in [8], in [9] and in experiment [10] were -0.338, 0.422 and -1.29, respectively. Also, the z-score in [2] turned out to be 0.466.

`C=CC[C@]1(C(=O)NCc2ccccc2)COC(c2ccc(OCCCO)cc2)=N1`: the composite z-score in experiment [1] was -0.298; in experiment [3], -1; in experiment [4], 0.388; in experiment [5], -0.733; in experiment [6], 0.0293; in experiment [7], 0.0982. Moreover, the figures for the composite z-score in [8], in [9] and in [10] were 0.54, 3.03 and 3.83, respectively. In experiment [2], this compound gave a z-score of -1.65.
